# Experimental data: PubChem BioAssay
# Where “and” joins values, the source holds several entries; their conditions need not be identical. Identical values can stand only once. More than one record can exist for a structure, and the calls need not agree. Calls of active or inactive are those of the source.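 How the source made its calls, unless noted: active means inhibition at or above 50% relative to wild type and mutant plate controls; inactive means inhibition below 50%.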
# Tests used:
# [1] = inhibitors of TNFa-induced NFkB p65 translocation, primary screen, imaging, HUVEC, MLSMR starter and 10KST1 sets (AID 438;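 active means inhibition above 20% together with a positive visual image hit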;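 further: compound added about 3h40 before a 20 min TNFalpha stimulation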;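 on inhibition: signal is the nuclear over cytoplasmic p65 intensity ratio per well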); settings: HUVEC TNFa-induced p65 nuclear translocation; cell count: measured here: nuclei count (cytotoxicity indicator), at 2.08 µM; inhibition: at 2 µM, stronger effect = higher value, 0% TNFa-plus-vehicle, 100% no-TNFa wells
# [2] = inhibitors of mutant huntingtin aggregation, primary screen, imaging, exon1htt(103Q)mCFP cells, high-content imaging (AID 483;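 active means visual image review flags a hit and inhibition of aggregation exceeds 20%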;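 further: compound exposure lasted 3 days before fixation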;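 on nuclei count: percent of the per-plate median nuclei count of sample wells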); settings: exon1htt(103Q)mCFP cell line, aggregate imaging, at 2 µM; inhibition of aggregation: stronger effect = higher value; nuclei count: measured here: cell count, toxicity
# [3] = inhibitors of E-selectin induction by TNFa, primary screen, imaging, HUVEC, immunofluorescence, MLSMR starter and 10KST1 sets (AID 487;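 active means visually confirmed hit in the image check and inhibition above 20%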;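 on inhibition: signal is fraction of cell area covered by stained E-selectin grains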;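 on nuclei count: 100% = median nuclei count of all wells on the same plate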); settings: HUVEC TNFalpha-induced E-selectin immunofluorescence imaging, at 2 µM; inhibition: stronger effect = higher value; nuclei count: measured here: cell number, toxicity
# [4] = DUSP6 inhibitors restoring Erk phosphorylation by chemical complementation, primary imaging in DUSP6-transfected HeLa (AID 609;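 active means compounds giving at least 50% inhibition in the cell-based MKP-3 phosphatase rescue imaging test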;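 on inhibition: phospho-Erk level distribution per well compared with pooled transfected vehicle control wells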); settings: HeLa MKP-3 transfected, phospho-Erk imaging KS statistic, at 10 µM, cells stimulated with TPA for 15 min
# [5] = biological target: Dual specificity protein phosphatase 6 (Homo sapiens) (UniProt Q16828); assay: as above; settings: HeLa MKP-3 transfected, phospho-Erk imaging KS statistic; at 10 µM; stronger effect = higher value; cells stimulated with TPA for 15 min
# [6] = biological target: Voltage-gated potassium channel subunit beta-2 (Rattus norvegicus) (UniProt P62483); assay: KvBeta enzyme negative modulators, primary screen, biochemical, NADPH fluorescence (AID 622;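 active means fluorescence slope higher than the sample average by over 3 SD, cut at about -0.22 in these data, passing the limit was not always enough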;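 further: slope of raw intensity against log time taken from 70 to 1610 s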); settings: recombinant KvBeta, 4-cyanobenzaldehyde reduction, at 10 µM, stronger effect = higher value
# [7] = biological target: Voltage-gated potassium channel subunit beta-2 (Rattus norvegicus) (UniProt P62483); assay: KvBeta positive modulators, primary screen, biochemical, NADPH fluorescence (AID 623;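 active means NADPH fluorescence slope more negative than the mean of all samples by about 3 SD, 99.7% confidence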;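 further: fluorescence intensity change per second fitted from 20 to 320 s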); settings: Recombinant KvBeta, NADPH fluorescence decrease slope, 10 min; at 10 µM; stronger effect = lower value
# [8] = biological target: Alpha-2C adrenergic receptor (Homo sapiens) (UniProt P18825); assay: modulators of alpha2C/GIRK thallium flux, primary screen, cell-based, HEK293 alpha2C/GIRK1/2 (AID 624;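 active means fluorescence slope after compound addition differing from the mean of all screened samples at 99.7% confidence, in either direction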;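 further: slope of fluorescence ratio to pre-addition baseline per second over 15 to 24 s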); settings: thallium flux BTC fluorescence, at 10 µM, actives lie on both sides
# [9] = inhibitors of larval lipid processing in zebrafish, primary screen, whole organism, PED6 fluorescence, gall bladder and intestine (AID 686;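 active means a full or partial loss of lipid-probe fluorescence in the fish gall bladder, intestine or both, judged by eye; inactive means no fluorescence loss, or compound toxic to the fish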;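 further: larvae 5 to 7 days old with five fish per well; signal comes from phospholipase A2 cleavage of quenched PED6 carried via bile; overnight exposure to compound and PED6 before scoring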); settings: Zebrafish larvae PED6 lipid processing, fluorescence scoring; screened at 20 µM (by protocol)
# [10] = inhibitors of Chlamydomonas gravitaxis, primary screen, whole organism, Chlamydomonas reinhardtii, WT vs cilia-less mutant, absorbance, 96-well (AID 463189); settings: OD600 absorbance, 2 days, at 10 µM, stronger effect = higher value;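 further: 0% = wild type cc124 cells in DMSO and 100% = ciliumless bld1 mutant cells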
# [11] = inhibitors of Sendai virus-induced IRF3 signaling, primary screen, TLR/RLR signaling modifier project, cell-based, Sendai virus stimulus, luciferase, 10K MLSCN set (AID 602276;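 active means inhibition at or above 50% at 10 µM; inactive means inhibition below 50%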;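 further: firefly luciferase from ISG56 promoter only with Renilla not read in this screen; 0% = Sendai virus plus DMSO and 100% = medium plus DMSO without virus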); settings: HEK293 RL24 IRF3 luciferase reporter, at 10 µM, stronger effect = higher value
# [12] = inhibitors of poly I:C-induced TLR3 signaling, primary screen, cell-based, poly I:C stimulus, luciferase, 10K MLSCN set (AID 602277;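 active means inhibition of the reporter signal at or above 50%; inactive means inhibition below 50%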); settings: HEK293-TLR3 RL24 IRF3 luciferase reporter, at 10 µM, stronger effect = higher value
# [13] = measured here: cell density z-score
# [14] = measured here: nuclear c-Myc green intensity z-score
# [15] = measured here: nuclear pErk red intensity z-score, stronger effect = higher value
# Sequence of Voltage-gated potassium channel subunit beta-2 (Rattus norvegicus) (P62483 whole entry, looked up): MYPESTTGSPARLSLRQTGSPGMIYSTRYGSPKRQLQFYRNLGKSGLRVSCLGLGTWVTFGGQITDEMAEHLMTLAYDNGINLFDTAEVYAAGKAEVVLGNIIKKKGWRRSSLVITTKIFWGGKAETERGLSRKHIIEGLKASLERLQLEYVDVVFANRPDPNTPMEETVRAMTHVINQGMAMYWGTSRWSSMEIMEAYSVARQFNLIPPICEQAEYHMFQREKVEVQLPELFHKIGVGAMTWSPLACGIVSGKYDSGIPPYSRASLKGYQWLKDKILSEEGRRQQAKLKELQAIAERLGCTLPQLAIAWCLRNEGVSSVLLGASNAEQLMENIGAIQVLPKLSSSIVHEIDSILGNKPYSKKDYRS
# Sequence of Alpha-2C adrenergic receptor (Homo sapiens) (P18825 whole entry, looked up): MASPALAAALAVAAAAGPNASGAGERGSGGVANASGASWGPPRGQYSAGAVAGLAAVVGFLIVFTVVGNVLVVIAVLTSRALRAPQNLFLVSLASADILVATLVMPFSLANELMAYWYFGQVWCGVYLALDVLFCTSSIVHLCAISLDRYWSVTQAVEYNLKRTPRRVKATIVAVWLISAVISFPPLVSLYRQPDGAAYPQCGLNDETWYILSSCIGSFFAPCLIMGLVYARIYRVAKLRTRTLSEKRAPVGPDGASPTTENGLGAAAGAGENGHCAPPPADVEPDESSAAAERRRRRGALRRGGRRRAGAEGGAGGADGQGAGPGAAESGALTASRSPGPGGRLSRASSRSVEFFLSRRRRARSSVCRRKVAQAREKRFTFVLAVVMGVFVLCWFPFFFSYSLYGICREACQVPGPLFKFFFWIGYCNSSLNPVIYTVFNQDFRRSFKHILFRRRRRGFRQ
# Sequence of Dual specificity protein phosphatase 6 (Homo sapiens) (Q16828 whole entry, looked up): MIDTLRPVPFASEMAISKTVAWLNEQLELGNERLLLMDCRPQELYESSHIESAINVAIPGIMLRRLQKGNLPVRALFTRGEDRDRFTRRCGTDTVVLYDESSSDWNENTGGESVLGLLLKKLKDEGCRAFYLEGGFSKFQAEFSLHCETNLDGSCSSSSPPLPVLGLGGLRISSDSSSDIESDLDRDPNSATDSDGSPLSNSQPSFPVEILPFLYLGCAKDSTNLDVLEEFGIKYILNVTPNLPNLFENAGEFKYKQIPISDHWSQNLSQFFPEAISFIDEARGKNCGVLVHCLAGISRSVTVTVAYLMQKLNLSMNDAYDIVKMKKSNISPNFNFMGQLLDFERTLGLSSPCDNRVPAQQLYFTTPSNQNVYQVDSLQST
SMILES,cell count [1],inhibition [1],inhibition of aggregation [2],nuclei count [2],inhibition [3],nuclei count [3],"z-score [4, 13]","z-score [4, 14]","z-score [4, 15]",inhibition [5],fluorescence slope [6],NADPH fluorescence slope [7],slope [8],outcome [9],inhibition [10],inhibition [11],inhibition [12]
CCCN(CCC)C(=O)C(CCC(=O)O)NC(=O)c1ccccc1 (stereo not drawn),589,-1.1% (inactive),11.8% (inactive),92.5%,-37.3% (inactive),118%,-1.75,0.853,-0.876,5.79% (inactive),-0.461 (inactive),-3.2e-05 (inactive),0.00459 (inactive),inactive,5.36% (inactive) and -10.6% (inactive),11.3% (inactive),28% (inactive)
COc1ccc(/C=C(/C#N)c2cccnc2)cc1OC,515,4.6% (inactive),17.7% (inactive),82.3%,-17.2% (inactive),112%,0.571,-1.05,-1.32,1.48% (inactive),-0.499 (inactive),-4.4e-05 (inactive),0.00455 (inactive),inactive,-22% (inactive),6.71% (inactive),-45.5% (inactive)
Cc1cccc(N2C(=O)CC(N3CCN(Cc4ccc(Cl)cc4)CC3)C2=O)c1 (stereo not drawn),544,-6.1% (inactive),17.3% (inactive),110%,-107% (inactive),132%,1.1,-1.84,-0.334,3.56% (inactive),-0.551 (inactive),-3.6e-05 (inactive),0.00524 (inactive),inactive,-12.9% (inactive),16.4% (inactive),18% (inactive)
CC1(C)CC(=O)C2=C(C1)N(CC1CCCO1)C(=O)C2(O)C(F)(F)F (stereo not drawn),503,6.9% (inactive),-2.8% (inactive),108%,-123% (inactive),123%,-0.368,0.41,-0.669,1.75% (inactive),-0.492 (inactive),-1.2e-05 (inactive),0.00532 (inactive),inactive,29.7% (inactive),-0.648% (inactive),98% (active)
Cc1ccc(C2/C(=C(/O)c3cnn(-c4ccccc4)c3C)C(=O)C(=O)N2CCN2CCOCC2)o1 (stereo not drawn),520,-2.8% (inactive),10.2% (inactive),100%,-56.6% (inactive),126%,-0.925,1.9,-0.672,-10.5% (inactive),-0.531 (inactive),-4.5e-05 (inactive),0.00497 (inactive),inactive,-18.9% (inactive),-28.4% (inactive),-75.5% (inactive)
CCCNC(=O)NS(=O)(=O)c1ccc(Cl)cc1,639,-5.9% (inactive),14.1% (inactive),84.6%,-56.7% (inactive),120%,-0.235,0.988,1.2,-0.493% (inactive),-0.477 (inactive),-1.5e-05 (inactive),0.00564 (inactive),inactive,-16% (inactive) and -6.85% (inactive),-0.0514% (inactive),14.7% (inactive)
CCN(CC)CC#CCOC(=O)C(O)(c1ccccc1)C1CCCCC1 (stereo not drawn),506,-6.6% (inactive),-15.9% (inactive),97.3%,4.9% (inactive),112%,-0.442,-0.591,0.229,5.42% (inactive),-0.492 (inactive),-7.5e-05 (inactive),0.00459 (inactive),inactive,6.66% (inactive) and 16.9% (inactive),9.64% (inactive),30.4% (inactive)
CC1C/C=C/C=C/C=C/C=C/C(O[C@@H]2O[C@H](C)[C@@H](O)[C@H](N)[C@@H]2O)CC2OC(O)(CC(O)CC3OC3/C=C/C(=O)O1)CC(O)C2C(=O)O (stereo partly drawn),624,-3.2% (inactive),0.7% (inactive),111%,-59.4% (inactive),135%,-0.528,-0.94,-0.621,11.3% (inactive),-0.469 (inactive),-4.6e-05 (inactive),0.00542 (inactive),inactive,1.43% (inactive),7.33% (inactive),28.4% (inactive)
CN1CCN(CCCN2c3ccccc3Sc3ccc(Cl)cc32)CC1,625,-0.8% (inactive),6.1% (inactive),98.7%,-67.5% (inactive),115%,0.0938,1.34,0.8,30.1% (inactive),-0.449 (inactive),1.3e-05 (inactive),0.00441 (inactive),inactive,96.7% (active) and 24.7% (inactive),17.3% (inactive),22.7% (inactive)
